In all, about 64,000 compounds went through this assay and about 1,900 (3%) were called active. This is one part of a sample in which actives are shown more often than they occur. A number with no mark means an inactive call.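 The calls were made as follows: active = fluorescence rise, raw or as B-score row- and column-corrected plate score, outside the 99.7% band of its plate's samples, either direction; inactive = the rest.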
What follows are compounds tested on Muscarinic acetylcholine receptor M1 (assay: direct activation of M1 receptor calcium signal – CHO-M1 cells, Fluo-4 calcium, agonist mode, primary screen (AID 626)). Conditions: Fluo-4 calcium fluorescence, at 10 µM, stronger effect = higher value.
With `Cc1ccc(F)cc1NC(=O)c1ccc2c(c1)OCO2` the B-score was 0.368. `O=C(Nc1nn(Cc2ccccc2F)cc1Br)c1cccs1` showed a B-score of -0.416. With `COc1ccc2nc(N3CCCC(O)C3)c(C#N)cc2c1` (stereo not drawn) the B-score was 15 (active). For `COc1cc(C(=O)Nc2nccs2)cc(OC)c1OC`, the B-score was 1.84. In the case of `COC(=O)c1ccc(N(CC(=O)NC2CCCC2)C(=O)CNC(=O)c2ccco2)cc1`, the B-score is reported as -0.016. In the case of `Cc1ccc2oc(=O)c3cnn(CC(=O)N4CCN(c5ccccn5)CC4)c3c2c1`, the B-score is reported as 7.39 (active). `O=C(c1ccccc1)c1ccc(OC(=O)N2CCCC2)cc1` was tested, and the B-score was -2.34 (active). `CC(=O)N1CCN(C(=O)Nc2cccc(C(F)(F)F)c2)CC1` was tested, and the B-score was 1.54. With `O=C(CC1Nc2ccccc2NC1=O)Nc1ccccc1` (stereo not drawn) the B-score was 3.46 (active). For `COc1ccc(C2C(C(=O)N3CCN(c4ccc(OC)cc4)CC3)c3ccccc3C(=O)N2C)cc1` (stereo not drawn), the B-score was 4.34 (active). `CCCOC(=O)Nc1ccccc1C(N)=O` showed a B-score of -0.00513. `CCOc1cc(S(=O)(=O)NC2CC(C)(C)NC(C)(C)C2)ccc1F` showed a B-score of -1.83. With `Cc1ccc(S(=O)(=O)NCc2csc(C)n2)c(C)c1` the B-score was -0.841. `O=C(CC1Oc2ccccc2NC1=O)NCCCN1CCN(Cc2ccccc2)CC1` (stereo not drawn) was tested, and the B-score was -0.153. `Cc1ccc(N2CCN(S(=O)(=O)c3ccc(F)cc3)CC2)c(C)c1` showed a B-score of 1.76. Compound `Cc1cc(C)c2nc(N3CCCC3)c(C#N)cc2c1` has a B-score of 0.391. For `CCOC(=O)c1ccc(NC(=O)CSc2nnc(COc3ccccc3OC)n2C)cc1`, the B-score was 0.692. With `CCOCCCNC(=O)Cc1cc(=O)[nH]c(=O)[nH]1` the B-score was -0.622. Work on `CC1Cc2ccccc2N1C(=O)CSc1nc2ccccc2o1` (stereo not drawn) yielded a B-score of 0.106. Work on `CC1(C)CC(=O)C(C=NCCC2=CCCCC2)=C(O)C1` yielded a B-score of 0.836. `COc1ccccc1N1CCN(C(=O)c2cn(-c3ccccc3)nc2-c2cccnc2)CC1` was tested, and the B-score was 5.33 (active). `CCOc1ccc(NC(=O)N2CC=C(n3c(=O)[nH]c4ccccc43)CC2)cc1` was tested, and the B-score was 3.49 (active). In the case of `CCOc1ccc2nc(N3CCCN(C(=O)Nc4ccccc4C)CC3)c(C#N)cc2c1`, the B-score is reported as 49.3 (active). Compound `Cc1ccc(SCCN2C(=O)NC(C)(C)C2=O)cc1` has a B-score of 0.397. With `NS(=O)(=O)c1ccc(NS(=O)(=O)/C=C/c2ccccc2)cc1` the B-score was -0.0855. `O=C(c1ccco1)N(Cc1nc2ccccc2c(=O)[nH]1)C1CCCC1` was tested, and the B-score was 1.19. In the case of `CC(=O)c1ccc(-n2nnnc2SCC(=O)N2CCN(C(=O)c3ccco3)CC2)cc1`, the B-score is reported as 0.19. Compound `COc1cccc(N2CC(C(=O)Nc3c(C)cccc3C)CC2=O)c1` (stereo not drawn) has a B-score of -0.0783. Work on `COc1cc2c(cc1OC)C(c1ccc(C)o1)CC(=O)N2` (stereo not drawn) yielded a B-score of 0.00289. Compound `CSCCC(NC(=O)C1CCC(C)CC1)C(=O)NCc1ccco1` (stereo not drawn) has a B-score of -0.577. Compound `O=C(Nc1ccc(F)cc1)c1cccnc1N1CCOCC1` has a B-score of 0.0065. With `Cc1nn2c(c1-c1ccccc1)N=C(c1ccco1)CC2c1ccccc1` (stereo not drawn) the B-score was 5.88 (active). `COC(=O)c1ccc(CSc2nc3ccccc3c(=O)n2-c2cccc(OC)c2)o1` was tested, and the B-score was 3.63 (active). `CCN1CCCC1CNc1ncnc2c1[nH]c1ccc(F)cc12` (stereo not drawn) was tested, and the B-score was 0.0374. Compound `CCn1c(SCCC(C)C)nnc1-c1c[nH]c2ccccc12` has a B-score of 0.584. With `Cc1nnc(SCC(=O)NCc2cccs2)[nH]c1=O` the B-score was 0.134. In the case of `O=C(CCSc1ccccc1)NCCSc1ccccn1`, the B-score is reported as -0.157. `Clc1cccc(-c2nc3nc4ccccc4nc3n2Cc2ccco2)c1` showed a B-score of 2.1. Work on `CCOc1cc(/C=N/O)cc(Br)c1OC` yielded a B-score of 0.00429. `COCCn1c(CN(Cc2ccccc2)Cc2ccccc2)nc2c1c(=O)n(C)c(=O)n2C` gave a B-score of 0.66. Work on `CC(C)(C)c1ccc(NC(=O)NCc2ccco2)cc1` yielded a B-score of 0.39. `O=C(CSCc1cccs1)N1CCCC1` was tested, and the B-score was 4.57 (active). `COc1ccc(N2CCN(C(=O)CSc3nc4cc(OC)c(OC)cc4cc3C#N)CC2)cc1` showed a B-score of -0.487. Work on `O=C(NCCSc1ccccc1)c1ccco1` yielded a B-score of 0.47. In the case of `CN1CCN(c2ccc(NC(=O)COc3ccc(Cl)cc3Cl)cc2)CC1`, the B-score is reported as -0.55. In the case of `COC(=O)Nc1ncc(CN2C(=O)c3ccccc3C2=O)s1`, the B-score is reported as 0.171. For `O=C(c1ccc(=O)[nH]c1)N(Cc1ccco1)C1(C(=O)NC2CCCCC2)CCCCC1`, the B-score was 0.118. In the case of `COc1ccccc1NC(=O)CSc1nnc(Cn2nnc(-c3ccccc3)n2)n1-c1ccccc1`, the B-score is reported as 2.12 (active). Compound `CC1=C2C(=O)OC(c3ccoc3)C2(C)CCC1` (stereo not drawn) has a B-score of -1.22. Work on `CN(C)/C=C/c1c(C#N)c(=O)ncn1Cc1ccccc1` yielded a B-score of 1.01. Work on `O=C(Oc1ccc2c(c1)CCC2)N1CCOCC1` yielded a B-score of -0.594. For `CCOC(=O)C1CCN(C(=O)c2oc3ccc(S(=O)(=O)N4CCCCCC4)cc3c2C)CC1`, the B-score was 1.57. With `CCOc1ccc(NC(=O)Nc2cc(C)on2)cc1` the B-score was -2.11. `OCCCN1c2ccccc2Nc2nnc(-c3ccccc3)cc21` was tested, and the B-score was 2.37. In the case of `CCOC(=O)c1cc2n(c1N)-c1ccccc1C2=O`, the B-score is reported as 145 (active). Compound `O=C1c2ccccc2C(Nc2ccc3c(c2)OCCO3)N1Cc1ccco1` (stereo not drawn) has a B-score of 0.847. For `CCC1(C)Cc2c(sc3nc4n(c(=O)c23)CCCS4)CO1` (stereo not drawn), the B-score was -0.146. In the case of `Cc1ccc(-c2csc3nnc(SCC(=O)NCc4ccco4)n23)cc1`, the B-score is reported as 0.495. For `CCCOC(=O)c1cc2ccccc2oc1=O`, the B-score was -0.13. Compound `CCC(C)(C)n1nnnc1C(c1cccs1)N1CCN(Cc2ccccc2)CC1` (stereo not drawn) has a B-score of 0.516. In the case of `O=C(c1cccc(C(=O)N2CCN(c3ccc(F)cc3)CC2)c1)N1CCN(c2ccc(F)cc2)CC1`, the B-score is reported as 3.5 (active). In the case of `Cc1nc(CNS(=O)(=O)c2ccc(Oc3ccccc3)cc2)cs1`, the B-score is reported as 3.97 (active). With `O=C(Nc1ccc(Cl)cc1)c1ccsn1` the B-score was -0.00233.

Reference: PubChem BioAssay AID626 (Vanderbilt High Throughput Screening Facility, 2007)
